According to PubChem BioAssay (NCATS):
Records with an inconclusive call do not appear. The source made the active and inactive calls. Calls follow the shape of the full dose curve.

Experiment: Primary qHTS to identify inhibitors of SARS-CoV-2 cell entry (AID 1645846); also: nearly all actives have a fitted effect of over 45% in size
Conditions: SARS-CoV-2 pseudovirus cell entry assay, luminescence; activity change, negative = inhibition: at 57.1 µM (top of the series) unless noted
Outline: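 Entry measured by luciferase signal 48 h after adding SARS-CoV-2-S pseudotyped MLV particles to HEK293-ACE2 cells preincubated 1 h with compounds. Normalisation: bald particles and spike particles.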
Potency is read from the fitted curve at half-maximal effect.

| SMILES | activity change, negative = inhibition | Potency |
| --- | --- | --- |
| Cc1cc(C)c(CNC(=O)c2cc(-c3ccc(N4CCN(C)CC4)nc3)cc3c2c(C)cn3C(C)C)c(=O)[nH]1 | -89.9% | – |
| CCCC[C@@H](C=O)NC(=O)[C@H](CC(C)C)NC(=O)OCc1ccccc1 | -89.9% | – |
| CN1CCN(c2ccc(C(=O)Nc3n[nH]c4ccc(Cc5cc(F)cc(F)c5)cc34)c(NC3CCOCC3)c2)CC1 | – | 28.2 µM (active) |
| Cc1cc2cc(Oc3ccnc(Nc4cccc(CS(=O)(=O)NCCN(C)C)c4)n3)ccc2[nH]1 | – | 35.5 µM (active) |
| O=C1Nc2nc(-c3c(O)cccc3OCC3CC3)cc([C@@H]3CCCNC3)c2CO1 | -96.7% | – |
| CCCCNc1ncc2c(-c3ccc(CN4CCN(C)CC4)cc3)cn(C3CCC(O)CC3)c2n1 (stereo unspecified) | – | 14.1 µM (active) |
